Source: the supplement of paper PMC6555819

Experiments:
Test in all cases: PBM binding z-score (relative to random genomic background probes); higher = stronger binding; sequences stand for … in GC…GCGATTGACAGCGTAGAATGAAGG
[1] = tested on: FXR:RXRa (NR concentration 270 nM, RXRa partner concentration 90 nM)
Outline: (§1)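 On custom Agilent 4×180K arrays, double-stranded probes with 34-nt variable regions carried direct-repeat seeds, single-nucleotide variants, half-site ablations or random human genomic background. Ligand-free nuclear receptor dimers were applied for 1 h, and binding was read with antibodies against each partner (one per run). Binding z-scores come from regression-normalized fluorescence, with the random background probes as reference.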

[2] = tested on: LXRa:RXRa (NR concentration 270 nM, RXRa partner concentration 90 nM)
Outline: as §1

[3] = tested on: LXRa homodimer (NR concentration 270 nM)
Outline: as §1

[4] = tested on: LXRb:RXRa (NR concentration 270 nM, RXRa partner concentration 90 nM)
Outline: as §1

[5] = tested on: LXRb homodimer (NR concentration 270 nM)
Outline: as §1

[6] = tested on: PPARa:RXRa (NR concentration 270 nM, RXRa partner concentration 90 nM)
Outline: as §1

[7] = tested on: PPARg:RXRa (NR concentration 180 nM, RXRa partner concentration 90 nM)
Outline: as §1

[8] = tested on: PPARg:RXRa 270nM:90nM, anti-RXR (NR concentration 270 nM, RXRa partner concentration 90 nM)
Outline: as §1

[9] = tested on: PPARg:RXRa 30nM:10nM, anti-RXR (NR concentration 30 nM, RXRa partner concentration 10 nM)
Outline: as §1

[10] = tested on: PPARg:RXRa 90nM:30nM, anti-RXR (NR concentration 90 nM, RXRa partner concentration 30 nM)
Outline: as §1

[11] = tested on: PPARg:RXRa DBDmut IVT, anti-RXR (DBD mutation: RXRa K156A/R161A, NR concentration 270 nM, RXRa partner concentration 90 nM)
Outline: as §1

[12] = tested on: PPARg:RXRa IVT, anti-PPARg (NR concentration 270 nM, RXRa partner concentration 90 nM)
Outline: as §1

[13] = tested on: PPARg DBDmut:RXRa IVT, anti-PPARg (DBD mutation: PPARg1 K132A/R137A, NR concentration 270 nM, RXRa partner concentration 90 nM)
Outline: as §1

[14] = tested on: PPARg DBDmut IVT, anti-PPARg (DBD mutation: PPARg1 K132A/R137A, NR concentration 270 nM)
Outline: as §1

[15] = tested on: PPARg homodimer (NR concentration 180 nM)
Outline: as §1

[16] = tested on: PXR:RXRa (NR concentration 270 nM, RXRa partner concentration 90 nM)
Outline: as §1

[17] = tested on: PXR homodimer (NR concentration 270 nM)
Outline: as §1

[18] = tested on: RARa homodimer (NR concentration 270 nM)
Outline: as §1

[19] = tested on: RARb:RXRa (NR concentration 270 nM, RXRa partner concentration 90 nM)
Outline: as §1

[20] = tested on: RARa:RXR (NR concentration 270 nM, RXRa partner concentration 90 nM)
Outline: as §1

Sequence	PBM binding z-score [1]	PBM binding z-score [2]	PBM binding z-score [3]	PBM binding z-score [4]	PBM binding z-score [5]	PBM binding z-score [6]	PBM binding z-score [7]	PBM binding z-score [8]	PBM binding z-score [9]	PBM binding z-score [10]	PBM binding z-score [11]	PBM binding z-score [12]	PBM binding z-score [13]	PBM binding z-score [14]	PBM binding z-score [15]	PBM binding z-score [16]	PBM binding z-score [17]	PBM binding z-score [18]	PBM binding z-score [19]	PBM binding z-score [20]
AGTCAAAGTTCATCTTGGTAACGTAAGATATGCT	6.87	5.48	5.97	4	2.25	4.58	6.07	6	3.31	5.53	0.418	2.63	0.383	1.1	2.64	4.92	6.26	1.55	4.95	
CGTCCAAGGTCAGAGAGGTCATTGAATGCCGAGT	6.84	6.1	6.22	5.74	0.491	6.01	4.47	5.05	1.68	3.33	2.72	3.6	0.144	-1.01	2.82		13.6	0.848		6.68
CCTACTGGGCCAAAGGTCAGTGATTCCAATGCTC	2.78	2.95	1.1	3.34	-0.252	6.01	11.7	10.2	9.62	12.5	4.94	6.5	0.904	-0.864	4.06	3.49	0.00567	1.82	4.1	
CGTCCAAGGTCAAGCTCAGTGAAAGAGACTCGAA	7.44	5.54	0.428	3.91	0.539	5.75	5.25	5.77	1.89	4.21	3.71	3.76	0.736	0.448	3.54	3.92	0.3	0.572	5.27	
CAAACTAGGTCACCGGAAAGTCAAAGTCCGCATG	4.54	3.74	0.834	2.79	0.685	5.64	9.52	7.27	5.72	7.23	8.88	9.33	3.21	3.47	2.67	2.14	0.0377	0.631	4.72	
TCTAGTTGGTTACGGAGGTCACACACGACGGGTA	2.67	3.44	3.06	3.14	1.06	3.67	2.59	3.61	3.44	3.42	1.85	2.98	1.22	0.724	3.22	4.22	1.44	2.34	3.25	
ACTAACAGGCCAAGGGTCACTCAAGATTAGTCCG	2.89	3.27	0.663	3.06	0.292	4.35	6.9	6.64	4.86	6.91	0.923	3.21	0.489	-0.189	3.04	3.56	0.163	1.2	3.57	
TCTCGGAGGTCACGAAGGTCAGAGCTTTCCAGAG	7.49	6.31	3.52	5.6	0.683	6.27	7.7	7.54	4.57	6.59	4.48	6.17	0.14	-0.128	4.35		9.02	1.11		6.63
CGTCCAAGGTCAGTGAGGTCAGTGAATGCCGAGT	5.29	4.25	2.06	3.89	-0.0298	4.72	3.46	4.07	0.585	2.61	3.14	3.83	-0.101	-0.804	3.15	5.76	11.8	0.545	5.51	
TCTCGGAGGACACGAAAGGGCAGAGCTCGACATC	0.131	0.581	-0.282	-0.082	-0.72	0.48	0.29	0.85	1.65	1.2	1.43	0.279	-1.54	-1.04	-0.108		-0.585	-0.203	2.42	0.468
CCGACGGGGGCAGAAAGGTTACCATACCATCCGG	2.77	2.96	0.333	4.22	3.55	3.93	1.68	3.06	0.967	2.16	0.901	2.55	3.18	2.71	2.43		2.06	0.566		3.91
GGAACGAGGGCAAAGGTGATAGCATCTGTCGACG	2.08	1.64	-0.402	1.23	-0.651	4.97	9.32	8.6	7.51	9.41	5.67	5.29	0.379	0.895	1.42	1.9	0.114	0.0137	2.72	
ATCGAAAGGTCGACGAGTTGAGTATACACCGTTT	3.68	3.25	0.0436	2.75	0.676	3.98	2.27	2.77	1.17	1.91	0.59	1.57	1.03	0.857	1.26	3.23	1.84	0.451	3.7	
GATACAGGGGCAAGGCCAGAGTACGCGTATTGAT	-0.0183	-0.167	-0.13	0.382	-0.692	0.546	0.875	0.31	0.0579	0.23	0.794	0.691	-0.76	-0.28	0.334		0.0474	-0.216	1.65	0.0151
AATACAGGGTCACTGGGCCAGAGTAGGTACGAAT	6.75	5.6	1.01	4.21	0.418	6.23	8.71	6.98	3.69	5.91	4.06	5.96	1.16	2.2	3.2		0.0493	1.05	4.3	4.88
CCTTACGGGTCAAGGTTATCGCACGGGTGGTACG	6.04	3.62	0.367	2.95	0.18	5.07	4.85	5.31	2.29	3.7	2.42	3.71	0.643	-0.085	2.19		0.106	0.512	4.2	4.53

Sequence	PBM binding z-score [1]	PBM binding z-score [2]	PBM binding z-score [3]	PBM binding z-score [4]	PBM binding z-score [5]	PBM binding z-score [6]	PBM binding z-score [7]	PBM binding z-score [8]	PBM binding z-score [9]	PBM binding z-score [10]	PBM binding z-score [11]	PBM binding z-score [12]	PBM binding z-score [13]	PBM binding z-score [14]	PBM binding z-score [15]	PBM binding z-score [16]	PBM binding z-score [17]	PBM binding z-score [18]	PBM binding z-score [19]	PBM binding z-score [20]
ATACGTAGGTTACATCCGGGTCATTCAGGCTATG	2.32	4.39	1.12	2.83	0.366	3.03	1.57	1.54	0.526	1.13	1.15	2.36	1.24	0.742	1.87		2.6	0.687	2.27	3.48
GCTCGGGGGACAAGGTCAGAGCTTTGTCCGTAGA	3.46	3.46	0.143	3.96	4.29	4.25	3.61	4.54	1.72	3.56	2.28	3.25	1.23	1.71	1.58		0.127	-0.41	3.92	3.59
ATATGTAGGTTACATCCGGGTCATTCTGGCTATG	2.03	3.94	1.66	3.12	0.83	4.43	6.19	4.83	2.69	3.95	7.39	7.49	2.61	2.66	1.91		0.712	0.96	2.21	3.04
CCTACTGGGCCAAAGGTCTTTGATTCCAATGCTC	-0.409	-0.406	-0.413	0.232	-0.841	4.15	8.96	8.59	7.74	9.9	5.05	5.18	0.12	-0.165	0.366		-0.504	-0.497	0.448	0.354
ATCAAAAGGTCGAAGGTGAGTATACCCACCCGAA	5.02	4	0.531	2.87	0.821	5.02	5.28	5.42	3.17	4.75	0.661	2.86	1.48	0.784	2.7		-0.118	0.445	4.05	4.72
CCTTACGGGTCACTCTAGGTTATAGCATCGGAGT	5.09	7.69	1.83	5.58	0.329	4.68	3.33	3.69	1.3	2.76	3.21	3.69	0.202	-0.339	1.82		0.568	0.346	3.68	3.43
TAGCCAAGGTCAGATCGGGCCAGTATACGCTATA	5.26	3.12	-0.0844	2.55	0.145	3.85	1.88	2.35	0.514	1.53	0.246	1.81	0.476	-0.254	1.38		-0.349	-0.193	4.3	2.61
CGTCCGAGGTCAAAGGTCAGTGAAGAGATGACGG	8.25	7.31	3.51	7.09	2.24	7.17	11.3	9.76	8.58	11.5	4.36	6.35	2.87	3.81	5.95		3.02	4.96	5.93	8.81
ATATGTAGGTTACATCCGAGTCATTCAGGCTATG	0.413	1.95	0.304	0.957	0.682	3.1	5.14	4.01	1.78	3.1	6.76	7.07	4.51	3.39	0.982		0.05	0.574	0.973	0.757
AGAATGAGGTTATACGTAGGTCAGGGAAGAAAGT	3.33	4.18	1.07	3.2	0.0984	4.04	2.84	2.74	0.859	2.05	3.82	2.92	1.18	0.81	3.44		0.992	0.747	3.19	4.71
CTCGAAAGGTCGGTTGAGGTCAGTATACGGATAA	5.06	5.23	1.74	3.81	0.351	3.83	1.26	2.17	0.448	1.75	-0.211	1.36	0.0267	0.122	3.1		2.85	1.04	4.13	4.9
ATATGTAGGATATCGGGTCATTCAGTTTGCGCAT	1.64	1.98	0.589	2.02	0.577	3.05	2.36	2.9	1.16	2.09	3.29	4.09	1.47	1.41	1.07		4.53	1.03	1.66	2.53
ATCGAAAGGTCGTGAGGTGACTATACAGAAAGGC	5.54	4.2	0.422	3.45	0.557	5.49	4.59	4.64	1.98	3.39	0.761	2.62	1.76	1.47	1.55		0.227	1.01	3.99	4.52
AATACAGGGTCACTTGGCCAGAGTAGGTACGAAT	6.52	5.13	1.39	4.27	1.54	5.49	5.84	5.4	2.24	4.19	2.55	4.18	1.56	1.27	1.58		0.166	0.292	4.23	4.1
ATACCAAGGTGATCGTGAGTTCGTTGATACTAAC	0.706	0.653	0.426	0.294	-0.366	0.602	0.328	-0.00894	0.101	-0.0417	0.668	0.994	-0.0501	0.822	0.422		3.19	0.465	0.462	0.619
